Data on 26 compounds can be found in PubChem BioAssay (NCI).

About 79,000 compounds went through this panel and 15% of them were active in at least one assay; those are over-represented in the sample as a whole. A number with no mark means an inactive call. The source made the active and inactive calls. No stated cut-off is given here; in the data, active means growth inhibition above about 70%; inactive means the rest.

Assay [1] can be described thus: NCI Yeast Anticancer Drug Screen. Data for the rad50 strain (AID 155).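 Further: 0% = growth of vehicle-only cultures of the same strain.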 Particulars: S. cerevisiae rad50 strain growth inhibition, active compounds read high; at 50.0 µM unless noted. A digest of the protocol: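 Compounds were tested on a yeast strain with an engineered DNA damage repair alteration; the reported value is growth inhibition normalised to vehicle treatment.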

Assay [2] is described as follows: NCI Yeast Anticancer Drug Screen. Data for the mec2-1 strain (AID 157). Particulars: S. cerevisiae mec2-1 strain, active compounds read high; at 50.0 µM unless noted. A digest of the protocol:
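Using mec2-1 yeast: add compound, measure growth, express inhibition versus vehicle-treated cultures.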

Assay [3] can be described thus: NCI Yeast Anticancer Drug Screen. Data for the sgs1 mgt1 strain (AID 161).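 Further: 0% = growth of cultures given vehicle only.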 Particulars: S. cerevisiae sgs1 mgt1 strain, active compounds read high; at 50.0 µM unless noted. Put shortly:
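Growth of a repair-deficient yeast mutant was monitored after compound treatment and expressed as inhibition relative to vehicle-treated cultures.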

Assay [4] is described as follows: NCI Yeast Anticancer Drug Screen. Data for the cln2 rad14 strain (AID 165).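 Further: 0% = growth equal to vehicle treated cultures.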 Particulars: S. cerevisiae cln2 rad14 strain, active compounds read high; at 50.0 µM unless noted. Put shortly: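 Yeast strain cln2 rad14, bearing defects in cell cycle control and DNA repair, serves as the test system; values reflect growth inhibition compared with vehicle.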
Assay [5] in a line: NCI Yeast Anticancer Drug Screen. Data for the bub3 strain (AID 167). Particulars: S. cerevisiae bub3 mutant strain, active compounds read high; at 50.0 µM unless noted. Put shortly: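 Growth of a checkpoint-deficient yeast mutant is measured after compound exposure. Values represent inhibition relative to vehicle.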
A short description of assay [6]: NCI Yeast Anticancer Drug Screen. Data for the mlh1 rad18 strain (AID 175). Particulars: S. cerevisiae mlh1 rad18 strain growth inhibition, active compounds read high; at 50.0 µM unless noted. Put shortly: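 Steps: expose repair-defective yeast to compound; measure growth; express inhibition against vehicle-treated controls.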

Regarding `CC(=O)[C@@]1(O)CC[C@H]2[C@@H]3CC[C@@H]4C[C@H](O)CC[C@]4(C)[C@H]3[C@H](O)C[C@@]21C`, the growth inhibition in assay [1] is -9.8%; in assay [2], -3.7%; in assay [3], 8%; in assay [4] it was -34.1%; in assay [5], 11.3%.
Taken in the same sequence, the figures for `CC(C)C(=O)NCC[C@@H](CNC(=O)OC(C)(C)C)NC(=O)OC(C)(C)C` were 20.1%, -3.1%, 38.6%, -3.85% and 28.7%.
Taken in the same sequence, the figures for `COc1c(OC(C)=O)c(OC(C)=O)cc2c1-c1ccc(SC)c(=O)cc1C(NC(C)=O)CC2` (configuration not stated) were 23.2%, 3.5%, -28.8%, -24.6% and -33.8%.
Taken in the same sequence, the figures for `O/N=C(Sc1ccccn1)/C(=N/O)Sc1ccccn1` were -7.25%, 0%, -2.9%, -3.05% and 4.7%.
As for `CCc1nc(Cl)nc(Cl)c1Cl`, the growth inhibition in assay [1] is -9.1%; in assay [2] it was -17.1%; in assay [3], -18.2%; in assay [4] it was 0.2%; in assay [5], -8.5%.
Taken in the same sequence, the figures for `CC1(C)OC2OC3C(O)C(=O)OC3C2O1` (configuration not stated) were -36.8%, -16.9%, -19.2%, -20% and -2.6%.
Regarding `CCC/C(=N\NC(=S)N1CCN(c2ccccn2)CC1)c1ccccn1`, the growth inhibition in assay [1] is 87.3% (active); in assay [2] it was 90.3% (active); in assay [3] it was 88.8% (active); in assay [4] it was 80.5% (active); in assay [5], 20.9%.
Taken in the same sequence, the figures for `C=C1COC(O)(C2OCOC(C3CC(=O)NC(=O)C3)C2O)C1C` (configuration not stated) were 88% (active), 91.2% (active), 91.5% (active), 89.8% (active) and 89.2% (active).
Taken in the same sequence, the figures for `O=C(Cc1ccccc1)c1ccccc1C(=O)NCc1ccncc1` were 1.7%, 2.05%, 2.25%, -20.5% and 9%.
Regarding `C/C(=N\NC(=S)N1CCCCCC1)c1nccnc1C`, the growth inhibition in assay [1] is 85.7% (active); in assay [2] it was 90.5% (active); in assay [3], 89.7% (active); in assay [4] it was 86.5% (active); in assay [5], 87.4% (active).
For the compound `COc1cc(-c2cc(=O)c3c(O)c(OC)c(OC)c(OC)c3o2)cc(OC)c1OC`, the growth inhibition is -9.45% in assay [1]; -2.7% in assay [2]; -10.8% in assay [3]; -10% in assay [4]; -20.8% in assay [5].
With `Oc1cc(Cl)cc2cccnc12`, the growth inhibition in assay [1] was 87.8% (active); in assay [2] it was 91.5% (active); in assay [3] it was 88.8% (active); in assay [4], 91.6% (active); in assay [5] it was 90% (active).
Regarding `O=[N+]([O-])c1ccc[nH]1`, the growth inhibition in assay [1] was -6.15%; in assay [2] it was -9.95%; in assay [3], -4.2%; in assay [4] it was 15.3%; in assay [5], 3%.
For `C=C1CC(c2ccccc2)(c2cccs2)OC1=O` (configuration not stated), the growth inhibition in assay [1] was 67.7%; in assay [2] it was 93.6% (active); in assay [3], 96.2% (active); in assay [4] it was 14.3%; in assay [5], 90.5% (active).
For the compound `C=CCc1cc(-c2cc(CC=C)c(O)c(CN(CC)CC)c2)cc(CN(CC)CC)c1O`, the growth inhibition in assay [1] is -9%; in assay [2], -5.2%; in assay [3], -20%; in assay [4], -18%; in assay [5] it was -12.1%.
In the same order, the values of `O=C(CC(CC(=O)C(c1ccccc1)c1ccccc1)c1ccccc1)C(c1ccccc1)c1ccccc1` are 45.9%, 18%, 61.9%, -0.6% and -8.3%.
On to `Cc1nc2c(n1-c1ccc(Br)cc1)C(=O)c1ccccc1C2=O`, for which the growth inhibition in assay [1] was 33.9%; in assay [2], -17.9%; in assay [3], -4.4%; in assay [4], 12.3%; in assay [5], -30.2%.
In the same order, the values of `O=C(O)CCCCCCC(=O)O` are 2.1%, -4.85%, 2.85%, 2.95% and 0.9%.
Taken in the same sequence, the figures for `CC1(C)Oc2nc[nH]c(=O)c2C1c1ccccc1` (configuration not stated) were 2.55%, -4.5%, -0.4%, -20.1% and -19.4%.
In the same order, the values of `[O-][N+](=Nc1ccc2c(c1)Cc1ccccc1-2)c1ccc2c(c1)Cc1ccccc1-2` are 25.7%, -20.2%, 25.1%, -19.1% and 0.35%.
Turning to `CC(=O)NC(CCCCNC(=O)N(CCCl)N=O)C(=O)NCc1ccccc1` (configuration not stated), the growth inhibition was 1.2% in assay [1]; -1.15% in assay [2]; 0.7% in assay [3]; 14.7% in assay [4]; -2.35% in assay [5].
In the case of `CC(=O)O[C@H]1C(=O)[C@@]2(C)C(C(OC(=O)c3ccccc3)[C@]3(O)CC(OC(=O)[C@H](OC(=O)CCC(=O)O)C(NC(=O)c4ccccc4)c4ccccc4)C(C)=C1C3(C)C)C1(OC(C)=O)COC1C[C@@H]2OC(=O)CCC(=O)O` (some centres not stated), the growth inhibition in assay [1] was 29.6%; in assay [2], -5.45%; in assay [3] it was -25.4%; in assay [4], -7.4%; in assay [5], -8.05%.
On to `C/C(=N/NC(N)=O)C1CCc2ccccc2C1` (configuration not stated), for which the growth inhibition is 43% in assay [1]; -6.9% in assay [2]; 3.2% in assay [3]; 1.95% in assay [4]; 7.8% in assay [5].
As for `O=C(Cc1csc2ccccc12)NCC1CC1`, the growth inhibition was -17.4% in assay [1]; -19.1% in assay [2]; -0.45% in assay [3]; 2.45% in assay [4]; 11% in assay [5].
For the compound `CC(CN(CP(=O)([O-])[O-])CP(=O)([O-])[O-])N(CP(=O)([O-])[O-])CP(=O)([O-])[O-].N.N.[Pt+2]` (configuration not stated), the growth inhibition is -18.6% in assay [1]; -20.5% in assay [2]; -18.9% in assay [3]; 23.6% in assay [4]; 9.9% in assay [5]; -10.8% in assay [6].
For the compound `O=[N+]([O-])c1cc(Cl)ccc1S(=O)(=O)N1CCCc2cc(Cl)ccc21`, the growth inhibition in assay [1] was 66.2%; in assay [2] it was 51.8%; in assay [3], 64.8%; in assay [4], 62.1%; in assay [5] it was 63.6%; in assay [6], 62%.
